Only some compounds are listed: those with a hit (about 11% of all), similar ones and a draw of the others.
Pf growth 48h: Primary qHTS for delayed death inhibitors of the malarial parasite plastid, 48 hour incubation | Potency, µM (top dose mostly 28.7 µM), actives largely listed as inhibitors | P. falciparum luciferase growth in erythrocytes, 48 h | 310,000 compounds, 5.9% hits
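Firefly luciferase activity from engineered P. falciparum reports growth; inhibitors lower the luminescent signal. Cultures contained 2% hematocrit erythrocytes at 0.1% final parasitemia.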
Pf growth 96h: Primary qHTS for delayed death inhibitors of the malarial parasite plastid, 96 hour incubation; Potency, µM (top dose mostly 28.7 µM), most hits filed as inhibitors; P. falciparum luciferase reporter growth, 96 h; 320,000 compounds, 6.9% hits; AID 504834, 2011
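Plates of compound plus infected erythrocytes (2% hematocrit, 0.05% parasitemia final) incubate 96 hours, 37 C, 5% CO2. Detection reagent added; reduced luminescence from the parasites' luciferase reporter flags inhibition.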
Sm TGR block: qHTS Assay for the Inhibitors of Schistosoma Mansoni Peroxiredoxins; Schistosoma mansoni thioredoxin glutathione reductase (TGR), Q962Y6; Potency, µM (top dose mostly 114 µM), most hits filed as inhibitors; 360,000 compounds, 3% hits; purified TGR, DTNB reduction, TNB absorbance 405 nm; AID 485364, 2010; further: nearly all actives have a fitted effect of over 60% in size
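Kinetic colorimetric format: TGR-catalysed, NADPH-driven DTNB reduction monitored via TNB absorbance. Enzyme dispensed at 20 nM; compound exposure 15 min at room temperature before reaction start.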
AMA1 RON2 block: qHTS for Inhibitors of AMA1-RON; Towards Development of Antimalarial Drug Lead: Primary Screen; Plasmodium falciparum AMA1 (3D7) - RON2 peptide interaction; AlphaScreen AMA1-biotinylated RON2 peptide binding; Potency, µM (highest dose often 58.2 µM), hits mostly inhibitors; 360,000 compounds, 0.2% hits; AID 720542, 2013; further: nearly all actives have a fitted effect of over 45% in size
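AMA1 (3D7) with his tag at 25 nM final met compounds first, then biotinylated RON2 peptide at 25 nM; detection used donor plus acceptor beads, 10 µg/mL apiece, read by AlphaScreen after 30 min at room temperature.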
NS1 inh: qHTS Assay for Inhibitors of Influenza NS1 Protein Function | Potency, µM (titrated, usually from 46.1 µM) | 270,000 compounds, 0.4% hits | AID 2326, 2010; calls by dose curve; further: actives are rising curves; nearly all actives have a fitted effect of over 50% in size
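Growth recovery, yeast-based: influenza A NS1 expressed in S. cerevisiae causes slow growth, and suppressors are detected by OD600. The parent strain without NS1 is used as positive control.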
Hits are given with their value; – = inactive; ? = inconclusive; · = no result given; [ ] = dose if it differs, or a comment. Unless noted, the call rests on the fitted dose curve; in most records, active means well fitted curve in the direction sought with a large enough effect; inconclusive means small, poorly fitted or top-dose-only effect, or another doubt; inactive means no such curve, though single readings can be large; an effect the other way counts as inactive or inconclusive.

SMILES	Pf growth 48h	Pf growth 96h	Sm TGR block	AMA1 RON2 block	NS1 inh
COc1ccccc1C(=O)n1nc(-c2ccco2)nc1SC	–	–	14µM	–	·
CCn1c(SCC(=O)Nc2cc(C)on2)nc2c(c1=O)SC(C)C2 (centres undefined)	?	·	–	–	–
CCCCN(C)C(=O)CSc1nc(NCc2ccc(OC)cc2)c2ccccc2n1	10µM	2.3µM	–	–	–
CN(C(=O)c1cccc(NC(=O)Cc2ccc(NC(=O)C3CCCN(S(=O)(=O)c4cccc([N+](=O)[O-])c4)C3)cc2)c1)C1CCCC1 (centres undefined)	·	·	·	–	·
Cc1ccc(N2CN(S(=O)(=O)c3cccc([N+](=O)[O-])c3)c3nc4ccccc4nc32)cc1	–	?	44.7µM	–	–
Cc1cc(NC(=O)CSc2nc3c(c(=O)n2Cc2ccccc2)SC(C)C3)no1 (centres undefined)	1.85µM	1.47µM	–	–	–
Cc1[nH]c2ccccc2c1/C=C/c1nc2ccccc2c(=O)n1-c1cccc([N+](=O)[O-])c1	2.08µM	3.7µM	–	–	–
C=CCN1C(=O)NC(=O)/C(=C\c2ccc(-c3ccccc3[N+](=O)[O-])o2)C1=O	–	–	?	–	–
O=C1CN(S(=O)(=O)c2cccc(Cl)c2Cl)CCN1	–	–	–	–	·
CCC(Sc1nc2ccccc2c(=O)n1CCc1ccc(OC)c(OC)c1)C(=O)N(CC)CC (centres undefined)	·	·	–	·	·
CCOC(=O)N1CCN(Cc2nc(C3CC3)no2)CC1	–	–	–	–	–
NNC(=O)c1ccc2nc(-c3ccc(Br)cc3)cn2c1	?	–	–	–	·
CO[C@H]1/C=C/O[C@@]2(C)Oc3c(C)c(O)c4c(O)c(c(/C=N\N5CCN(C6CCCC6)CC5)c(O)c4c3C2=O)NC(=O)/C(C)=C\C=C\[C@H](C)[C@H](O)[C@@H](C)[C@@H](O)[C@@H](C)[C@H](OC(C)=O)[C@@H]1C	–	–	·	·	·
CN(C(=O)Cc1csc(-c2ccccc2)n1)c1c(N)n(Cc2ccccc2)c(=O)[nH]c1=O	–	–	?	–	·
CCn1c(SCC(=O)OC)nnc1-c1c[nH]c2ccccc12	–	–	–	–	–
CSCCC(C(=O)NCc1cccs1)N1C(=O)c2ccccc2C1=O (centres undefined)	·	–	–	–	–
COc1ccc(C(CNC(=O)c2cccc(NC(=O)c3cccs3)c2)N2CCCC2)cc1 (centres undefined)	12µM	5.9µM	–	–[11.6 µM]	·
O=C(COc1ccc(F)cc1Cl)Nc1ccccc1C(=O)N1CCCCC1	–	–	–	–	·
Cc1ccc(/C=N/NC(=O)CN2CCN(Cc3ccccc3)CC2)o1	–	–	–	–	–
N#CC1=C(N)NC(SCC(=O)Nc2ccccc2)=C(C#N)C12CCCCC2	?	13.1µM	–	–	–
CN(Cc1cn(Cc2cccc(Cl)c2)nn1)C1CN(Cc2cn(Cc3cccc(Cl)c3)nn2)S(=O)(=O)C1 (centres undefined)	·	·	·	–	·
COc1ccc(C2CC(=O)N(CC(=O)Nc3cccc(C)c3C)c3ccccc3S2)cc1OC (centres undefined)	·	·	–	·	·
COC(=O)C1=C(c2ccc(-c3ccccc3)c(F)c2)C[C@@H]2CC[C@H]1N2C(=O)NCCNC(C)=O	?	–	–	–	·
COc1ccc(/C(O)=C/C(=O)C(=O)NNC(=O)c2ccccc2)cc1	–	–	14µM	–	–
CN(C(=O)c1cccc(C(F)(F)F)c1)C1CCCc2ccccc21 (centres undefined)	–	–	–	–	–
SMILES	Pf growth 48h	Pf growth 96h	Sm TGR block	AMA1 RON2 block	NS1 inh
O=C(N/N=C/c1cn(-c2ccccc2)nc1-c1cc2ccccc2o1)c1c[nH]c2ccccc12	3.29µM	?	·	–	–
CC(=O)c1cc2c(cc1N/C(=N/S(=O)(=O)c1ccc(Cl)cc1)c1ccc(F)cc1)OCO2	·	·	–	·	·
O=[N+]([O-])c1cc(-c2nc(-c3ccncc3)no2)ccc1Cl	–	–	–	–[2.32 µM]	–
CCOC(=O)N1CCN(Cc2nc3c(c(=O)[nH]c(=O)n3C)n2Cc2cc(C)ccc2C)CC1	13.1µM	–	–	–	–
CN1CCN(C(c2ccc(C(F)(F)F)cc2)c2cc(Cl)c3cccnc3c2O)CC1 (centres undefined)	?	3.7µM	0.631µM	·	–
COc1cc(/C=C/C(=O)N2CCCN(C(=O)/C=C/c3cc(OC)c(OC)c(OC)c3)CC2)cc(OC)c1OC	–	–	–	–	–
COc1ccc(-c2ccc(CCC(=O)O)n2CC(C)C)cc1	·	?	10µM	–	–
CC1CCCC(NC(=O)COC(=O)c2cc(S(=O)(=O)N3CCCCC3)ccc2N2CCOCC2)C1C (centres undefined)	·	5.2µM	–	–	–
COC(=O)c1ccc(CO/N=C/c2ccc(OC)cc2)o1	–	–	–	–	·
O=[N+]([O-])c1cccc(-n2nncc2-c2ccccc2)c1	–	–	–	–	–
CCC(C)(C)NC(=O)C(c1ccncc1)N(C(=O)c1sc(C)nc1C)c1ccc(C)cc1 (centres undefined)	9.3µM	–	–	–	–
O=C(O)CSCC(=O)N1CCN(c2cc(C(F)(F)F)nc3ccccc23)CC1	–	–	–	–	–
CCCc1ccc(-c2cc(C(=O)N3CCN(c4ccccn4)CC3)c3ccccc3n2)cc1	–	5.2µM	–	–	–
CC(OC(=O)c1ccncc1)C(=O)NC1CCCC1 (centres undefined)	–	–	–	–	·
CC[N+](CC)(CC)CC[C@](O)(c1ccccc1)C1CCCCC1	6.4µM	5.7µM	·	·	·
COc1ccc(-c2nc(-c3ccccc3)c(-c3ccc(F)cc3)[nH]2)c(OC)c1C	·	·	–	·	·
C[N+]1(CC#CC(O)(c2ccccc2)c2ccccc2)CCCC1	?	5.2µM	–	–[2.32 µM]	–
CCCCC(c1nnnn1CC1CCCO1)N1CCN(c2nc3ccccc3s2)CC1 (centres undefined)	13µM	–	–	?	–
O=C(OCCCc1cc2ccccc2c(=O)o1)c1ccc(F)cc1	–	–	35µM	–	·
Cc1ccc2c(c1)nnn2C1CCN(C(=O)C23CC4CC(CC(C4)C2)C3)CC1	?	13µM	–	–	–
COc1ccc(-c2cn3cc(C(=O)NN)ccc3n2)cc1	–	4.7µM	–	–	–
CCOC(=O)C1=C(N)OC2=C(C(=O)CCC2)C12C(=O)N1c3c(ccc(C)c32)C(C)=CC1(C)C (centres undefined)	?	11.7µM	–	–	–
O=C(CCC(=O)Nc1nnc(C2CCCCC2)s1)NCc1cccs1	–	10.4µM	–	–	–
Cc1ccc(C2SCC(=O)N2Cc2cn3ccsc3n2)o1 (centres undefined)	–	14.7µM	?	–	–
CCOC(=O)c1ccc(NC(=S)NCCc2ccccc2)cc1	?	13µM	–	–	–
SMILES	Pf growth 48h	Pf growth 96h	Sm TGR block	AMA1 RON2 block	NS1 inh
COc1cccc(-n2ccnc2SCC(=O)Nc2ccccc2)c1	–	–	–	–	–
O=C1CCC/C(=N\NC(=O)COc2ccc(Cl)cc2)C1	?	?	–	–	·
CCCCCCCCCCCC(=O)N(CCO)CCO	–	–	·	·	·
COc1ccc(OC)c(-c2cnc(OC(C)(C)C)nc2OC(C)(C)C)c1	11.7µM	10.4µM	–	–	–
CC(=O)Nc1ccc(Sc2ncnc3scc(-c4ccccc4)c23)cc1	–	?	–	–	–
O=C(NC(C(=O)c1ccccc1)N1CCOCC1)c1cccs1 (centres undefined)	–	12µM	–	–	–

Screening results: PubChem BioAssay, National Center for Advancing Translational Sciences (NCATS)
